PLC-beta3 inh – human PLC-beta3 inhibitors, primary screen, biochemical, fluorescence; 370,000 compounds, 0.18% hits; Purified PLC-beta3, fluorogenic substrate; inhibition, % at 12.2 µM; in the data active = inhibition above about 11%;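 also: 0% = median of compound wells on plate and 100% = full blocker control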
PLC-gamma1 inh – PLC-gamma1 enzyme inhibitors, primary screen, biochemical, fluorescence, purified enzyme | fluorogenic substrate | 370,000 compounds, 0.84% hits | 1-phosphatidylinositol 4,5-bisphosphate phosphodiesterase gamma-1 (Homo sapiens), P19174 | inhibition, % at 12.2 µM
FAS-TE inh – FAS thioesterase domain inhibitors, primary screen, biochemical, fluorescence intensity, uHTS; recombinant FAS-TE, OMFH fluorogenic substrate, fluorescence endpoint; AID 602261, 2012; inhibition, % at 15 µM; 360,000 compounds, 0.67% hits; Fatty acid synthase (Homo sapiens), P49327;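 active = compounds whose normalised, plate-corrected inhibition of enzyme fluorescence in the single-dose primary screen is 50% or more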;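 also: 0% = DMSO with enzyme and 100% = substrate without enzyme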
Cardio protect – cardioprotection against H2O2-induced cell death, primary screen, uHTS, H9c2 cells, ATPLite luminescence | H9c2 cardiomyocytes, H2O2 injury protection, 2 h | protection from H2O2 cell death, % at 20 µM | 360,000 compounds, 0.63% hits;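 active = compounds giving at least 50% protection of heart cells from peroxide-induced death in the single-dose screen, raw or plate-pattern-corrected value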;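 also: 0% = DMSO wells with peroxide and 100% = DMSO wells without peroxide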
PLCgamma1 ctr – PLC-gamma1 enzyme inhibitors, counter-screen for PLC-beta3 inhibitor project, biochemical, fluorescence; 3,300 compounds, 3.1% hits; inhibition, % at 12.3 µM; purified PLC-gamma1, fluorogenic substrate; shares compounds with PLC-gamma1 inh
PLCbeta3 conf – PLC-beta3 inhibitor confirmation, biochemical, fluorescence, purified enzyme | shares compounds with PLC-gamma1 inh | fluorogenic substrate fluorescence | inhibition, % at 12.3 µM | 3,300 compounds, 1% hits; in the data active = inhibition above about 11%
* = called active by the depositor. Only some compounds are listed: those with a hit (about 2.2% of all), similar ones and a draw of the others. Rule as the data show it, unless noted: active = inhibition above about 9.5%; inactive = the rest.

COc1ccc(NC(=O)c2sc3cc(C(F)(F)F)cnc3c2-c2cccs2)cc1 was read as PLC-beta3 inh 0.7, PLC-gamma1 inh 11.1*, FAS-TE inh 12.6, Cardio protect -15.6, PLCgamma1 ctr -25.6 and PLCbeta3 conf -25.4.
Cc1c(C(=O)O)sc2ncn(C)c(=O)c12 was read as PLC-beta3 inh 6.6, PLC-gamma1 inh 14.0*, FAS-TE inh -6.2, Cardio protect -4.5, PLCgamma1 ctr -6.7 and PLCbeta3 conf -5.8.
`COCCN(C(=O)COC(=O)C1CC(=O)N(c2ccc(C)cc2)C1)c1c(N)n(Cc2ccccc2)c(=O)[nH]c1=O` (stereo unspecified) gave PLC-beta3 inh 1.7, PLC-gamma1 inh -0.6, FAS-TE inh -5.2 and Cardio protect 2.9.
`COc1ccc([N+](=O)[O-])cc1NC(=O)CSCc1ccc(Br)cc1` gave PLC-beta3 inh 4.9, PLC-gamma1 inh 10.6*, FAS-TE inh 47.6, Cardio protect -9.0, PLCgamma1 ctr -2.9 and PLCbeta3 conf -2.5.
CCOc1cc(C(=O)NC(C)CCc2ccccc2)cc(OCC)c1OCC (stereo unspecified) was read as PLC-beta3 inh 4.1, PLC-gamma1 inh 1.3, FAS-TE inh 0.7 and Cardio protect -5.3.
CCN(CC)C(=O)CC[C@@H]1CC[C@]2(CCCN(Cc3ccc(Br)cc3)C2)O1 was read as PLC-beta3 inh 4.5 and PLC-gamma1 inh 2.0.
For CCn1c(SCC(=O)Nc2ccc(C(C)=O)cc2)nc2nc3c(cc2c1=O)CCCC3 the results were PLC-beta3 inh -0.9, PLC-gamma1 inh 9.7*, FAS-TE inh 0.8, Cardio protect -2.8, PLCgamma1 ctr 7.3 and PLCbeta3 conf 5.0.
For COc1cccc2[nH]c(=O)c(-c3ccccc3)cc12 the results were PLC-beta3 inh -101.7, PLC-gamma1 inh -74.4, FAS-TE inh -0.9 and Cardio protect -5.7.
For COC(=O)c1c(C)[nH]c(C(C)=O)c1C the results were PLC-beta3 inh 0.0, PLC-gamma1 inh 10.8*, FAS-TE inh -7.7, Cardio protect 4.1, PLCgamma1 ctr 6.8 and PLCbeta3 conf 3.5.
`Cn1c(=O)c2c(ncn2CCC(=O)N/N=C/c2ccncc2)n(C)c1=O` gave PLC-beta3 inh -4.4, PLC-gamma1 inh 3.5, FAS-TE inh -3.5 and Cardio protect -1.4.
`COC(=O)C(NC(=O)CCc1c(C)nc2ncnn2c1C)C(C)C` (stereo unspecified) gave PLC-beta3 inh 3.1, PLC-gamma1 inh 9.7*, FAS-TE inh -6.3, Cardio protect 11.1, PLCgamma1 ctr -5.2 and PLCbeta3 conf 0.1.
`Cc1ccc(N2C(=O)CC3(CCCC3)CC2=O)cc1` gave PLC-beta3 inh 10.9*, PLC-gamma1 inh 9.0, FAS-TE inh -3.3, Cardio protect -7.0, PLCgamma1 ctr 1.4 and PLCbeta3 conf 2.2.
`O=C1NC[C@@H](CCCCN2CCN(CCc3ccccc3)C(=O)C2=O)N(CCc2ccc(O)cc2)C1=O` gave PLC-beta3 inh 2.3, PLC-gamma1 inh 1.0 and FAS-TE inh -4.3.
Screening CCn1c(SCC(=O)Nc2nc(C)c(C)s2)nnc1-c1cccnc1 returned PLC-beta3 inh -0.1, PLC-gamma1 inh 9.8*, FAS-TE inh -4.5, Cardio protect -1.7, PLCgamma1 ctr 2.2 and PLCbeta3 conf 0.8.
Screening Cc1ccc(NC(=O)CSc2nnc(-c3cccnc3)n2Cc2ccco2)c(C)c1 returned PLC-beta3 inh -3.0 and PLC-gamma1 inh -2.3.
Screening Cc1ccc(-c2cc(C(F)F)n3ncc(C(=O)Nc4c(C)nn(Cc5c(Cl)cccc5Cl)c4C)c3n2)cc1 returned PLC-beta3 inh -3.5, PLC-gamma1 inh 0.9, FAS-TE inh 14.6 and Cardio protect 7.7.
